{"source": "PubChem BioAssay (NCI)", "note": "About 83,000 compounds went through this panel and 20% of them were active in at least one assay; those are over-represented in the sample as a whole.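 Compound tested at a single concentration for 48 hours in 96-well plates; a percent growth value below 10 was scored as active.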 A number with no mark means an inactive call. The source made the active and inactive calls.", "data": [{"tested_on": "MDA-MB-435 melanoma", "test": "NCI-60 one-dose screen, 48 h (100 = growth as untreated, 0 = no growth, -100 = all killed)", "conditions": "10 µM unless noted", "values": [{"smiles": "O=C(CN1CCN(c2cc(=O)n(-c3ccccc3)c3ccccc23)CC1)Nc1nc(-c2ccccc2)cs1", "growth": "73.4%"}, {"smiles": "Cc1ccc(NC(=O)c2ccc(CN3CCOCC3)c(C(F)(F)F)c2)cc1Oc1ccc(-c2[nH]nc3ncnc(N)c23)cc1", "growth": "47.7%"}, {"smiles": "Cc1ccc(NC(=O)CNc2cc(C(N)=O)cc(F)c2C)c(Cl)c1", "growth": "97.4%"}, {"smiles": "COc1cc(C2N=C(NNc3ccccc3)NC(C)=C2C(C)=O)ccc1O", "note": "(centres undefined)", "growth": "92.5%"}, {"smiles": "CNc1ncc2cc(-c3ccc(-c4ncccc4F)cc3Cl)c(=O)n(CC3OCC(N)CO3)c2n1", "note": "(centres undefined)", "growth": "105%"}, {"smiles": "Nc1cc(-c2c[nH]c3ccc(Br)cc23)nc2cc(-c3c[nH]c4ccc(Br)cc34)nn12", "growth": "-20.3% (active)"}, {"smiles": "Cc1cc2ncc(-c3cc4ccccc4c(N4CCN(C)CC4)n3)nc2cc1C", "growth": "-87.8% (active)"}, {"smiles": "O=C(NCCn1ccnc1)c1ccc(-c2nc3ccc4[nH]ncc4c3c3c2CCCC3)cc1", "growth": "-1.93% (active)"}, {"smiles": "N#C/C(=C\\c1ccc(-c2ccc(Cl)cc2Cl)o1)c1ccc(F)cc1", "growth": "93.7%"}, {"smiles": "COc1cc(Nc2c(C#N)cnn3cc(-c4cnn(CC(C)(C)O)c4)cc23)ccc1Cl", "growth": "38.3%"}, {"smiles": "C=C(C=O)[C@@H]1CC[C@]2(CO)CC[C@]3(C)[C@H](CC[C@@H]4[C@@]5(C)CCCNC(C)(C)[C@@H]5CC[C@]43C)[C@@H]12", "growth": "76.3%"}, {"smiles": "CC/C(=C/c1cc(OC)ccc1O)c1ccc2cc(OC)ccc2[o+]1", "growth": "-28.3% (active)"}, {"smiles": "COc1c(N2CC3CCCNC3C2)c(F)cc2c(=O)c(C(=O)N/N=C/c3ccc4c(c3)OCO4)cn(C3CC3)c12", "note": "(centres undefined)", "growth": "102%"}, {"smiles": "COc1cccc2cc(-c3cc4ccccc4[nH]3)/c(=N\\NC(=O)c3ccc(Cl)cc3)oc12", "growth": "44.7%"}, {"smiles": "C=CC(=O)N1CCC=C(c2cc3c(N[C@H](C)c4ccccc4)ncnc3[nH]2)C1", "growth": "74.5%"}, {"smiles": "O=C(CSc1nc2ccccc2c(=O)n1-c1ccccc1)Nc1cccc(C(=O)/C=C/c2ccccc2)c1", "growth": "93.2%"}, {"smiles": "c1cn2c(ccc3nc(-c4cn[nH]c4)c4c(c32)CCCC4)n1", "growth": "34.9%"}, {"smiles": "O=S(=O)(NCCCNc1nccc(-n2cnc3ccccc32)n1)c1ccc(C(F)(F)F)cc1", "growth": "93.4%"}, {"smiles": "COc1ccc(-c2cc(-c3ccc(Cl)cc3)c(C#N)c(=O)n2Cc2ccc(C(=O)O)cc2)cc1", "growth": "21.1%"}, {"smiles": "COc1cc2c(cc1OC)C(Sc1ccc(C)cc1)c1c(nc(N)c(C#N)c1N)O2", "note": "(centres undefined)", "growth": "-31.3% (active)"}, {"smiles": "CCc1nn2c(C)cc(C)nc2c1Cc1ccc(/C=C/CN2CCN(CCOCCOCCN3CCN(C/C=C/c4ccc(Cc5c(CC)nn6c(C)cc(C)nc56)cc4)CC3)CC2)cc1", "growth": "-78.3% (active)"}, {"smiles": "Cc1noc(C)c1CSc1nc2ccccc2n1-c1ccccc1", "growth": "100%"}, {"smiles": "COc1cccc2c1CN(C(=O)c1ccc(O)c(C(=O)N3Cc4ccc(OCCC[P+](c5ccccc5)(c5ccccc5)c5ccccc5)cc4C3)c1)C2", "growth": "32%"}, {"smiles": "COc1ccc2c(c1)Oc1nc(N)c(C#N)c(N)c1C2Sc1ccc(C)cc1", "note": "(centres undefined)", "growth": "-8.09% (active)"}, {"smiles": "Nc1nc(-c2cccc([N+](=O)[O-])c2)c(N=Nc2cccc([N+](=O)[O-])c2)s1", "growth": "36.2%"}, {"smiles": "Fc1ccc(-c2cc3nc(C(Cl)Cl)nc(-c4ccco4)n3n2)cc1", "growth": "-1.86% (active)"}, {"smiles": "CCN1CCN(Cc2ccc(C(=O)Nc3ccc(C)c(Oc4ccc(-c5[nH]nc6ncnc(N)c56)cc4)c3)cc2C(F)(F)F)CC1", "growth": "82%"}, {"smiles": "Cc1ccc(-n2cc(/C=C/C(=O)c3ccc(O)cc3)c(-c3ccc(S(C)(=O)=O)cc3)n2)cc1", "growth": "1.81% (active)"}, {"smiles": "CCCn1cnc2c(c1=N)C(c1ccc(OC)cc1)c1sc3c(CC)cccc3c1O2", "note": "(centres undefined)", "growth": "-44.5% (active)"}, {"smiles": "Cc1ccc(NC(=O)c2ccc(CN3CCN(C)CC3)cc2)cc1Oc1ccc(-c2[nH]nc3ncnc(N)c23)cc1", "growth": "86.4%"}, {"smiles": "CC(=O)c1nnn(-c2c(C(=O)n3nc(C)cc3C)sc(=S)n2-c2ccccc2)c1C", "growth": "108%"}, {"smiles": "O=S(=O)(NCCNc1nccc(-n2cnc3ccccc32)n1)c1ccc(C(F)(F)F)cc1", "growth": "64.4%"}, {"smiles": "NC(N)=Nc1ccc(Oc2cccc(Nc3cccc(C(F)(F)F)c3)c2)cn1", "growth": "-20.6% (active)"}, {"smiles": "Nc1nc(-c2cccc([N+](=O)[O-])c2)c(N=Nc2ccc(Br)cc2)s1", "growth": "0.572% (active)"}]}]}
